Data as given in PubChem BioAssay (NCI).
“And” between values parts separate entries of the source, which are not always exact repeats. Identical values can stand only once. The panel holds about 83,000 compounds, 20% with a hit somewhere; the sample as a whole holds those more often.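 How to read the values: 0–100, growth inhibition (40 = 60% inhibited); 0, no net growth; -100 to 0, cell death (-40 = 40% of starting cells died; -100 = all dead).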 The source made the active and inactive calls. Rule for the calls: active = growth percent below 10; inactive = the rest.

Legend:
Experiment in all cases: NCI-60 one-dose screen, 48 h (100 = growth as untreated, 0 = no growth, -100 = all killed)
Settings in all cases: 10 µM unless noted
[1] = system: DU-145 prostate
[2] = system: K-562 leukemia
[3] = system: MALME-3M melanoma
[4] = system: MDA-MB-231 breast
[5] = system: RXF 393 renal
[6] = system: SF-268 CNS
[7] = system: SF-295 CNS
[8] = system: SF-539 CNS
[9] = system: UACC-257 melanoma
[10] = system: M14 melanoma

Measured: growth

COc1cc2oc3cc(=O)cc4oc(-c5ccccc5)cc(c2c2c1CCC(c1ccccc1)O2)c43 (stereo not given)
inactive: [1] 79.7% | [2] 42.1% | [3] 117% | [4] 75.8% | [5] 78.6% | [6] 85.1% | [7] 70.5% | [8] 78.7% | [9] 99.9% | [10] 88.2%

O=C(O)C1CSCN1 (stereo not given)
inactive: [1] 116% and 127% | [2] 93.5% and 95.2% | [3] 94.1% | [4] 107% and 112% | [5] 123% | [6] 117% and 104% | [7] 104% and 108% | [8] 121% and 93.4% | [9] 106% and 91.6% | [10] 108% and 99.8%

N#CC(=S)Nc1ccc(Cl)c(Cl)c1
inactive: [1] 18.6% | [2] 16.1% | [5] 13% | [6] 11% | [10] 26.1%
active: [3] -13.4% | [4] -4.8% | [7] -0.242% | [8] 8.61% | [9] -6.42%

CC1CCC(=O)N1c1ccc(N)cc1 (stereo not given)
inactive: [1] 105% | [2] 99.9% | [3] 105% | [4] 101% | [5] 112% | [6] 103% | [7] 102% | [8] 99.8% | [9] 88.7% | [10] 104%

OC(CC(c1ccccc1)c1cccc2ccccc12)(c1ccccc1)c1ccccc1 (stereo not given)
inactive: [1] 108% and 103% | [2] 92.9% and 67.2% | [3] 101% and 104% | [4] 69.4% and 71.2% | [5] 92.7% and 86.7% | [6] 84.9% and 89.4% | [7] 80% and 81.3% | [8] 94.4% and 93.3% | [9] 62.8% and 85.3% | [10] 72.1% and 77.2%

O=c1[nH]c(=O)c2[nH]c(=O)[nH]c2[nH]1
inactive: [1] 107% | [2] 135% | [3] 93.2% | [4] 101% | [5] 84.6% | [6] 103% | [7] 98.3% | [8] 97.7% | [9] 107% | [10] 91.5%

COc1ccc(/C=N/Nc2nc3ccccc3s2)cc1
inactive: [1] 105% | [2] 93.2% | [3] 44.2% | [4] 86% | [5] 97.5% | [6] 106% | [7] 97.1% | [8] 94% | [9] 103% | [10] 87.7%

O=[N+]([O-])c1cccc(N=Cc2ccccc2)c1
inactive: [1] 117% | [2] 95.8% | [3] 119% | [4] 106% | [5] 105% | [6] 105% | [7] 96.5% | [8] 99.5% | [9] 102% | [10] 106%

CC(=O)Oc1ccc(C(c2ccc(OC(C)=O)cc2)c2ccccn2)cc1
inactive: [1] 96.8% and 106% | [2] 89.6% and 99.2% | [3] 100% and 107% | [4] 100% and 102% | [5] 71.9% and 16.1% | [6] 104% and 99.3% | [7] 92.1% | [8] 100% and 75.6% | [9] 96.1% and 88.3% | [10] 95.1% and 69.3%

COC1C(OC(N)=O)C(O)C(Oc2ccc3c(O)c(NC(=O)c4ccc(O)c(CC=C(C)C)c4)c(=O)oc3c2C)OC1(C)C (stereo not given)
inactive: [1] 106% and 105% | [2] 79.4% and 116% | [3] 121% and 101% | [4] 108% and 88.2% | [5] 104% and 98.2% | [6] 104% and 97.1% | [7] 92.7% and 94.9% | [8] 98% and 97.1% | [9] 104% and 101% | [10] 102% and 99.2%

CCN(CC)C(CC(=O)c1ccccc1)C(=O)c1ccccc1 (stereo not given)
inactive: [1] 99.9% | [2] 38.2% | [3] 104% | [4] 110% | [5] 115% | [6] 98% | [7] 103% | [8] 101% | [9] 95.5% | [10] 105%

CC(=O)Nc1ccc(OC(C)=O)cc1
8.26% (active) and 106% (inactive): [2]
-5.2% (active) and 95.3% (inactive): [5]
2.32% (active) and 95.1% (inactive): [8]
-16.4% (active) and 109% (inactive): [1]
0.268% (active) and 103% (inactive): [10]
-20.3% (active) and 111% (inactive): [4]
inactive: [3] 44.4% and 111% | [6] 23.1% and 103% | [9] 55.4% and 102%
9.59% (active) and 105% (inactive): [7]

CN(C)c1ccc(C(=N)c2ccc(N(C)C)cc2)cc1
12.8% (inactive) and 7.8% (active): [2]
active: [10] 2.95%
inactive: [1] 42.3% and 56.5% | [3] 61.6% | [4] 53.9% and 35.9% | [5] 49.6% and 39.6% | [6] 44.5% and 53.6% | [7] 26.7% and 12.1% | [8] 41.1% and 34.6% | [9] 38.2% and 51.7%

Cc1c(Cl)cc(Cl)c(N)c1Cl
inactive: [1] 121% | [2] 106% | [3] 109% | [4] 98.9% | [5] 108% | [6] 104% | [7] 102% | [8] 96.4% | [9] 106% | [10] 105%

Cc1ccc([N+](=O)[O-])cc1Br
inactive: [1] 110% | [2] 86.3% | [3] 102% | [4] 104% | [5] 111% | [6] 104% | [7] 97.7% | [8] 91.7% | [9] 79.7% | [10] 95.1%

CC(=O)Nc1ccc2oc(=O)ccc2c1
inactive: [1] 100% | [2] 64.9% | [3] 110% | [4] 94.6% | [5] 103% | [6] 114% | [7] 108% | [8] 99.1% | [9] 104% | [10] 100%

CCNC1=CC(=O)c2ncccc2C1=O
inactive: [2] 21.2% | [4] 51.2% | [5] 99% | [6] 58.3%
active: [1] -92.9% | [3] -84.6% | [7] -71.1% | [8] -59.3% | [9] -13.5% | [10] -87.4%

CCCCC/C(C)=N\NC(N)=S
inactive: [1] 85.2% | [2] 58.7% | [3] 83.7% | [4] 85.9% | [5] 85.7% | [6] 88.2% | [7] 83.4% | [8] 103% | [9] 60% | [10] 74.5%

CC(=O)Nc1cscc1NC(C)=O
inactive: [1] 98.4% | [2] 125% | [3] 88.4% | [4] 101% | [5] 107% | [6] 96.2% | [7] 87.3% | [8] 90.7% | [9] 104% | [10] 104%

N=C(N=C(N)N)N1CCOCC1
inactive: [1] 102% and 106% | [2] 106% and 112% | [3] 90.6% and 108% | [4] 104% and 99.2% | [5] 111% | [6] 104% and 102% | [7] 110% and 96.9% | [8] 105% and 95.9% | [9] 107% and 104% | [10] 91.1% and 97.2%

Cc1cccc(Cl)c1N
inactive: [1] 109% | [2] 107% | [3] 111% | [4] 114% | [5] 126% | [6] 105% | [7] 102% | [8] 111% | [9] 95.5% | [10] 105%

N#CC1c2ccccc2C=CN1C(=O)c1ccccc1 (stereo not given)
inactive: [1] 108% and 94.1% | [2] 99.6% and 112% | [3] 94.8% and 108% | [4] 96% and 94.1% | [5] 136% and 118% | [6] 111% and 84.8% | [7] 101% and 93.3% | [8] 112% and 86.6% | [9] 103% and 113% | [10] 99.9% and 98.7%

COC(=O)c1nc(=S)[nH]c(C(=O)OC)c1C(=O)c1ccccc1
inactive: [1] 116% | [2] 111% | [3] 97.1% | [4] 93.5% | [5] 99.2% | [6] 108% | [7] 103% | [8] 87.8% | [9] 123% | [10] 113%

CC(=O)Oc1cc(C(C)C)c(OCCN(C)C)cc1C
inactive: [1] 124% and 118% | [2] 115% and 124% | [3] 97.5% and 106% | [4] 103% and 112% | [5] 112% and 101% | [6] 112% and 109% | [7] 103% and 92% | [8] 112% and 99.6% | [10] 99.8%
-91.1% (active) and 97.5% (inactive): [9]
